Results filed as inconclusive are left out. Activity calls are given as the source filed them. Unless noted, calls come from the whole dose curve; as a rule, active = well fitted curve in the direction sought with a large enough effect in the repeat runs; inconclusive = weak or mixed curves; inactive = no such curve, though single readings can be large; an effect the other way counts as inactive or inconclusive.
Columns and labels:
[1] = biological target: Luciferin 4-monooxygenase (Photinus pyralis) (UniProt P08659); experiment: qHTS assay to identify small molecule inhibitors of firefly luciferase (AID 1224835); note: nearly all actives have a fitted effect of over 25% in size; note: potency is the fitted concentration of half-maximal effect
Sequence of Luciferin 4-monooxygenase (Photinus pyralis) (P08659 whole entry, looked up): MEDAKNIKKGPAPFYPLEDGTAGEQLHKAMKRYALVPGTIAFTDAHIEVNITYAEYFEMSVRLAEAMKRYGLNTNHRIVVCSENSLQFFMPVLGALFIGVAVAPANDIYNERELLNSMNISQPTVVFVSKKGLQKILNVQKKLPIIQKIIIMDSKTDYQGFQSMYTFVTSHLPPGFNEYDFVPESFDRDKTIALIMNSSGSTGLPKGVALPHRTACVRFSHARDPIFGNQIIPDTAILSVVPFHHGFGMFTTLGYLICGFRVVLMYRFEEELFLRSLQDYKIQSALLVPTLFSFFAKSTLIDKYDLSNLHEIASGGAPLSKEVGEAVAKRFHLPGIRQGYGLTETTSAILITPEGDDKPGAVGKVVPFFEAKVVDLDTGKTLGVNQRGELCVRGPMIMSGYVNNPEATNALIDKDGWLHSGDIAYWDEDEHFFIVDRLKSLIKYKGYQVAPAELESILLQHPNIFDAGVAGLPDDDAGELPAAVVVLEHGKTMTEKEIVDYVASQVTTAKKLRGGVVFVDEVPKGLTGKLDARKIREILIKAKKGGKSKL
Method in brief: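 Biochemical qHTS: compounds run as interplate titrations against purified firefly enzyme, with D-luciferin and ATP each at its KM concentration. Light output recorded by CCD imaging.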

[2] = qHTS assay to identify small molecule antagonists of the constitutive androstane receptor (CAR) signaling pathway - cell viability counter screen (AID 1224837); note: nearly all actives have a fitted effect of over 45% in size; note: potency is the fitted concentration of half-maximal effect
Method in brief: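 Cells are seeded, rested 4 hr at 37 C/5% CO2, dosed with compound (15-point series) and 50 nM CITCO, incubated a further 23 hr, and then CellTiter-Fluor reagent is added before fluorescence is read. The line is HepG2 with stable hCAR and CYP2B6-2.2kb.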

[3] = qHTS assay to identify small molecule antagonists of the estrogen related receptor signaling pathway with the pleiotropic PPARgamma coactivator (PGC) from Tox21 10K library - cell viability counter screen (AID 1224840; active = well fitted cell-killing curve with a large enough effect in the repeat runs, not every such curve was filed as active; note: nearly all actives have a fitted effect of over 40% in size; note: potency is the fitted concentration of half-maximal effect)
Method in brief: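 Cell viability is measured by CellTiter-Fluor fluorescence in PGC/ERR cells that receive compounds after a 6-hour attachment period and are then incubated 17.5 hours at 37 C.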

[4] = biological target: Thyrotropin receptor (Homo sapiens) (UniProt P16473); experiment: qHTS assay to identify small molecule agonists of the thyroid stimulating hormone receptor (TSHR) signaling pathway (AID 1224843; calls by dose curve; note: nearly all actives have a fitted effect of over 45% in size)
Sequence of Thyrotropin receptor (Homo sapiens) (P16473 whole entry, looked up): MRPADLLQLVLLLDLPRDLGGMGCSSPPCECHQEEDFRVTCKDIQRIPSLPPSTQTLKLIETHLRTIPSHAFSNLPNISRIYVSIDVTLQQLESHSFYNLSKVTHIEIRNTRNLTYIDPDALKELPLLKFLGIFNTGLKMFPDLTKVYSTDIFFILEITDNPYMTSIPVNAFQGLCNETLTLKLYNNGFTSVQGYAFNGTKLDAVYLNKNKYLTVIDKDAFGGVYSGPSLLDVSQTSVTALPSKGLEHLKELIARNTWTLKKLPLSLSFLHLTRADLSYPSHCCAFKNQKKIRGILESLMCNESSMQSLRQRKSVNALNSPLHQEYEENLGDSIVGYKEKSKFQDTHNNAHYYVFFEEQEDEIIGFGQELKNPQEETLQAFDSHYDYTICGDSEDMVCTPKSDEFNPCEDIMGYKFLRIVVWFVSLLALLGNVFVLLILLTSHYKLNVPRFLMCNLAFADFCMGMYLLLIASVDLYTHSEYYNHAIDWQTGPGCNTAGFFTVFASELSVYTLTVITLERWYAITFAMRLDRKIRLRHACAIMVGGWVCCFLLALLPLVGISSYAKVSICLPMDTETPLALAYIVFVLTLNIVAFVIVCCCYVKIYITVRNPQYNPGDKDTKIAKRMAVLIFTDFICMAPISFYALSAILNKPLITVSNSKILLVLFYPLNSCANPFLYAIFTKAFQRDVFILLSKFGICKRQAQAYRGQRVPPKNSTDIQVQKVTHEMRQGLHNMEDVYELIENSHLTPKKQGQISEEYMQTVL
Method in brief: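 HEK293/TSHR, 800 cells/well; cpd 30 min RT; add cAMP-d2 + anti-cAMP-cryptate, 1 h RT; fluorescence read on plate reader. 15-pt titration, n=3.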

[5] = qHTS assay to identify small molecule agonists of the hypoxia (HIF-1) signaling pathway - cell viability counter screen (AID 1224844; calls by dose curve; note: nearly all actives have a fitted effect of over 50% in size)
Method in brief: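 Viability counter screen: HRE-bla ME-180 cells plated 5 hrs before compound addition, treated 17 hrs at 37C and 5% CO2, then CellTiter-Glo added after the FRET reporter read; luminescence after 30 min.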

[6] = qHTS assay to identify small molecule agonists of H2AX (AID 1224845; active = well fitted activation curve with a large enough effect in the signal ratio in the repeat runs, not every such curve was filed as active; the % refers to the signal ratio)
Method in brief: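 Wild-type CHO-K1 cells, plated overnight, exposed 3hr at 37C to 15 concentrations (0.76% DMSO final). Lysed, then HTRF anti-pH2AX (S139) cryptate and anti-H2AX-d2 antibodies, 24 hr room temperature; 665/620 nm emission read.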

[7] = qHTS assay to identify small molecule agonists of the hypoxia (HIF-1) signaling pathway (AID 1224846; active = well fitted activation curve with a large enough effect in the signal ratio in the repeat runs, not every such curve was filed as active; the % refers to the signal ratio)
Method in brief: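 Agonist mode reporter screen. ME-180 cells stably expressing bla under HRE control received test compounds in DMSO for 17 hrs (37C, 5% CO2), and beta-lactamase activity was then detected with the CCF4-AM FRET substrate.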

[8] = qHTS RealTime-Glo MT Cell Viability Assay in HepG2 cells - 24 hour (AID 1224867); note: nearly all actives have a fitted effect of over 50% in size
Method in brief: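 Viability was tracked continuously by NanoLuc luminescence from prosubstrate reduced by living HepG2 cells, at successive time points over 40 h of compound exposure. Cells with reagent were preincubated 5 h at 37 °C before compound addition.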

[9] = qHTS RealTime-Glo MT Cell Viability Assay in HEK293 cells - 32 hour (AID 1224868); note: nearly all actives have a fitted effect of over 50% in size; note: potency is the fitted concentration of half-maximal effect
Method in brief: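 Viability tracked continuously by luminescence as live cells reduce a prosubstrate for NanoLuc; HEK293 cells preincubated 5 h, compound-treated at 37 C, and read at 0, 8, 16, 24, 32 and 40 h.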

[10] = A CellTox Green Cytotoxicity Assay to monitor cytotoxicity in HEK293 cells - 0 hour (AID 1224869); note: nearly all actives have a fitted effect of over 50% in size
Method in brief: (§1)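 Dead-cell fluorescence measured kinetically: asymmetric cyanine dye, HEK293, 600 cells/well, 5 h settle, 23 nL cpd/DMSO, 37 C, reads 0–40 h every 8 h.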

[11] = qHTS RealTime-Glo MT Cell Viability Assay in HepG2 cells - 40 hour (AID 1224870); note: nearly all actives have a fitted effect of over 50% in size
Method in brief: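 HepG2 cells (600/well) mixed with RealTime-Glo MT reagent, settled 5 h at 37 C/5% CO2 before compound addition. Nonlytic NanoLuc luminescence from viable-cell prosubstrate reduction read repeatedly during 40 h treatment at 37 C.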

[12] = A CellTox Green Cytotoxicity Assay to monitor cytotoxicity in HEK293 cells - 40 hour (AID 1224871); note: nearly all actives have a fitted effect of over 45% in size
Method in brief: as §1

[13] = biological target: Nuclear receptor subfamily 1 group I member 3 (Homo sapiens) (UniProt Q14994); experiment: qHTS assay to identify small molecule antagonists of the constitutive androstane receptor (CAR) signaling pathway (AID 1224838);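 note: HepG2 cells stably expressing hCAR with CYP2B6 luciferase reporter stimulated by CITCO; nearly all actives have a fitted effect of over 40% in size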; note: potency is the fitted concentration of half-maximal effect
Sequence of Nuclear receptor subfamily 1 group I member 3 (Homo sapiens) (Q14994 whole entry, looked up): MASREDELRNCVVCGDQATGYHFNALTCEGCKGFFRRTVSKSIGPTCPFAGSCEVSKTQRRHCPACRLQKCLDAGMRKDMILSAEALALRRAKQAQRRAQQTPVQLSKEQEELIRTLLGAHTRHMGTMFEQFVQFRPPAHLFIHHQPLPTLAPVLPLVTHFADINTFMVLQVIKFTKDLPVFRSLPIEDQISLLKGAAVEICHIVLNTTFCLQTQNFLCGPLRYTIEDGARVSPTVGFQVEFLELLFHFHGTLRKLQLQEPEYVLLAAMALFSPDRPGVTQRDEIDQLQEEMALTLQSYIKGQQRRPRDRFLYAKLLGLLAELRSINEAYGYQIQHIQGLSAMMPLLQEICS
Method in brief: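 Luminescence from a CYP2B6-2.2kb promoter reporter in hCAR-expressing HepG2 cells reflects CAR signaling. Cells received compounds at 15 concentrations and 50 nM CITCO (final), then incubated 24 h at 37 C/5% CO2.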

[14] = qHTS assay to identify small molecule agonists of H2AX - cell viability counter screen (AID 1224847; calls by dose curve; note: top concentration of the series differs between compounds; nearly all actives have a fitted effect of over 30% in size)
Method in brief: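 Cytotoxicity counter screen in wild-type CHO-K1 cells: a 3 hr compound treatment at 37C across 15 concentrations, followed by CellTiter-Glo luminescence to gauge viable cells.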

[15] = biological target: Nuclear receptor subfamily 1 group I member 3 (Homo sapiens) (UniProt Q14994); experiment: qHTS assay to identify small molecule agonists of the constitutive androstane receptor (CAR) signaling pathway (AID 1224839); note: nearly all actives have a fitted effect of over 15% in size; note: potency is the fitted concentration of half-maximal effect;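 for activation: HepG2 cells stably carrying human CAR and a CYP2B6 luciferase reporter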
Method in brief: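 Cells were plated and incubated 4 hrs, then dosed with compounds at 15 concentrations. PK11195 was added to 0.75 uM final. After 24 hrs at 37 C, luciferase luminescence was measured.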

[16] = qHTS assay to identify small molecule antagonists of the estrogen related receptor signaling pathway with the pleiotropic PPARgamma coactivator (PGC) from Tox21 10K library (AID 1224841; call rule not given here; note: potency is the fitted concentration of half-maximal effect)
Method in brief: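 Cells stably carrying the PGC/ERR reporter, seeded at 2,000 per well, received pin-transferred compounds 6 h post-plating. Exposure lasted 18 h at 37 C. Signal: One-Glo luminescence.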

[17] = qHTS assay to identify small molecule antagonists of the estrogen related receptor (ERR) signaling pathway from Tox21 library (AID 1224848); note: nearly all actives have a fitted effect of over 50% in size; note: potency is the fitted concentration of half-maximal effect
Method in brief: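 Compounds dissolved in DMSO are pin-transferred onto ERR reporter cells (2,000 per well) that have settled for 6 h at 37 C. Plates then incubate 18 h at 37 C before ONE-Glo luciferase reagent and a luminescence read 30 min later.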

[18] = qHTS assay to identify small molecule agonists of the estrogen related receptor (ERR) signaling pathway from Tox21 library (AID 1224849; calls by dose curve; note: nearly all actives have a fitted effect of over 15% in size); conditions: ERR reporter cell line, ONE-Glo luciferase, 18 h; at 92.4 µM (top of the series) unless noted
Method in brief: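 Quantitative HTS in agonist format: NTP ERR cell line, compounds transferred in DMSO after 6 h plating, 18 h incubation at 37 C, ONE-Glo luminescence endpoint.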

[19] = qHTS assay to identify small molecule agonists of the estrogen related receptor signaling pathway with the pleiotropic PPARgamma coactivator (PGC) from Tox21 10K library (AID 1224842); note: nearly all actives have a fitted effect of over 15% in size; note: potency is the fitted concentration of half-maximal effect
Method in brief: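 PGC/ERR reporter cell line, 2,000 cells per well, incubated 6 h at 37 C before 23 nL compound in DMSO was added. After 18 h at 37 C, One-Glo luminescence read following 30 min at room temperature.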
% is set by controls: 0 for no effect and ±100 for the full control effect.

CCOC(=O)[C@H](CCc1ccccc1)N[C@@H](C)C(=O)N1Cc2cc(OC)c(OC)cc2C[C@H]1C(=O)O
inactive: Potency [1] | Potency [2] | Potency [3] | Potency [4] | Potency [5] | Potency [6] | outcome [7] | Potency [8] | Potency [9] | Potency [10] | Potency [11] | Potency [12]

Cc1onc(-c2ccccc2)c1C(=O)Cl
inactive: Potency [1] | Potency [2] | Potency [13] | Potency [3] | Potency [4] | Potency [5] | Potency [6] | Potency [14] | Potency [8] | Potency [9] | Potency [10] | Potency [11] | Potency [12]

NS(=O)(=O)c1cc(-c2nn[nH]n2)c(NCc2cccs2)cc1Cl
active: Potency [13] 23.7 µM
inactive: Potency [1] | Potency [2] | Potency [15] | Potency [3] | Potency [4] | Potency [6] | outcome [7] | Potency [8] | Potency [9] | Potency [10] | Potency [11] | Potency [12]

CCC(=O)O[C@]1(C(=O)SCF)[C@H](C)C[C@H]2[C@@H]3C[C@H](F)C4=CC(=O)C=C[C@]4(C)[C@@]3(F)[C@@H](O)C[C@@]21C
inactive: Potency [1] | Potency [2] | Potency [13] | Potency [3] | Potency [16] | Potency [4] | Potency [5] | Potency [14] | Potency [17] | activity change, positive = activation [18] -0.0041% [at 42.5 µM] | Potency [8] | Potency [9] | Potency [10] | Potency [11] | Potency [12]

CN1CCN(C2=Nc3ccccc3Oc3ccc(Cl)cc32)CC1
inactive: Potency [1] | Potency [2] | Potency [13] | Potency [3] | Potency [19] | Potency [4] | Potency [5] | Potency [6] | Potency [14] | activity change, positive = activation [18] -21.9% [at 42.5 µM] | Potency [8] | Potency [9] | Potency [10] | Potency [11] | Potency [12]

CN1CCC[C@@H]1Cc1c[nH]c2ccc(CCS(=O)(=O)c3ccccc3)cc12
inactive: Potency [1] | Potency [2] | Potency [13] | Potency [15] | Potency [3] | Potency [4] | Potency [5] | Potency [6] | outcome [7] | Potency [17] | activity change, positive = activation [18] -4.97% [at 42.5 µM] | Potency [8] | Potency [9] | Potency [10] | Potency [12]

N#CSCC(=O)O
inactive: Potency [1] | Potency [13] | Potency [15] | Potency [3] | Potency [16] | Potency [19] | Potency [4] | Potency [5] | Potency [6] | outcome [7] | Potency [17] | activity change, positive = activation [18] 4.98% [at 42.5 µM] | Potency [8] | Potency [9] | Potency [10] | Potency [11] | Potency [12]

O=C(CCCl)NCc1ccccc1
inactive: Potency [1] | Potency [2] | Potency [13] | Potency [15] | Potency [3] | Potency [16] | Potency [19] | Potency [4] | Potency [5] | outcome [7] | Potency [14] | Potency [17] | activity change, positive = activation [18] 5.97% [at 42.5 µM] | Potency [8] | Potency [9] | Potency [10] | Potency [11] | Potency [12]

CC1CN(c2ccccc2)NC1=O (stereo unspecified)
inactive: Potency [1] | Potency [2] | Potency [13] | Potency [3] | Potency [4] | Potency [5] | outcome [7] | Potency [14] | Potency [8] | Potency [9] | Potency [10] | Potency [11] | Potency [12]

Nc1ccc(Oc2ccc(N)c(N)c2)cc1
active: Potency [1] 7.96 µM | Potency [15] 2.43 µM | Potency [3] 48.6 µM | Potency [19] 9.69 µM | activity change, positive = activation [18] 53.1%
inactive: Potency [13] | Potency [16] | Potency [5] | outcome [7] | Potency [14] | Potency [17] | Potency [8] | Potency [10] | Potency [11] | Potency [12]

Cc1nc(-c2ccccn2)ncc1C(=O)Nn1cc(C)c2cc(F)ccc21
inactive: Potency [1] | Potency [15] | Potency [19] | Potency [4] | activity change, positive = activation [18] -53.1% | Potency [8] | Potency [10] | Potency [11] | Potency [12]
active: Potency [2] 24.3 µM | Potency [13] 13.7 µM | Potency [16] 38.6 µM | Potency [17] 54.5 µM | Potency [9] 1.55 µM

CCCCCCCOC(=O)CCC
inactive: Potency [1] | Potency [2] | Potency [13] | Potency [3] | Potency [16] | Potency [19] | Potency [4] | Potency [5] | Potency [6] | outcome [7] | Potency [14] | Potency [17] | activity change, positive = activation [18] -0.487% | Potency [8] | Potency [9] | Potency [10] | Potency [11] | Potency [12]

CCOC(=O)NCCC[Si](OCC)(OCC)OCC
inactive: Potency [1] | Potency [2] | Potency [13] | Potency [3] | Potency [16] | Potency [19] | Potency [4] | Potency [5] | Potency [6] | outcome [7] | Potency [14] | Potency [17] | activity change, positive = activation [18] -9.42% | Potency [8] | Potency [9] | Potency [10] | Potency [11] | Potency [12]

O=C(O[C@@H](C(=O)O)[C@@H](OC(=O)c1ccccc1)C(=O)O)c1ccccc1
inactive: Potency [1] | Potency [2] | Potency [13] | Potency [3] | Potency [19] | Potency [5] | Potency [6] | outcome [7] | Potency [14] | Potency [17] | activity change, positive = activation [18] -13.3% | Potency [8] | Potency [9] | Potency [10] | Potency [11] | Potency [12]

CCN(CCCc1ccccc1)CCCc1ccccc1
inactive: Potency [1] | Potency [2] | Potency [3] | Potency [19] | Potency [4] | Potency [5] | Potency [6] | Potency [14] | Potency [17] | activity change, positive = activation [18] -7.88% [at 42.5 µM] | Potency [8] | Potency [10] | Potency [11] | Potency [12]

CN(C)Cc1ccccc1
inactive: Potency [1] | Potency [2] | Potency [3] | Potency [4] | Potency [5] | Potency [6] | outcome [7] | Potency [14] | Potency [8] | Potency [9] | Potency [10] | Potency [11] | Potency [12]

O=C1CCCCCCCCCCC(=O)OCCO1
inactive: Potency [1] | Potency [2] | Potency [13] | Potency [15] | Potency [3] | Potency [4] | Potency [5] | Potency [6] | outcome [7] | Potency [8] | Potency [9] | Potency [10]

— PubChem BioAssay (Tox21)
